# Source: PubChem BioAssay (EPA / NIEHS)
# Results filed as inconclusive are left out. A structure can be active in one record and inactive in another. Active and inactive are the calls of the source. Rule for the calls, unless noted: active = hit-call score of the fitted dose curve at least 0.9, where 1 is the maximum; inconclusive = response in the unintended direction; inactive = score below 0.9.
# Columns and labels:
# [1] = ATG_ERE_CIS: Attagene CIS-FACTORIAL HepG2 Assay for Estrogen Response Element (ERE) (AID 2282940; active = hit-call score of the fitted dose curve at least 0.9, where 1 is the maximum; inactive = score below 0.9); conditions: HepG2 ERE cis-reporter, Attagene RNA transcript; actives raise or lower the signal
# How it was run: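 After 24 h compound treatment, RNA from transfected HepG2 cells was reverse-transcribed, reporter cDNA PCR-amplified, FAM-labelled, HpaI-cut and resolved by capillary electrophoresis. ERE-driven cis reporter transcripts reflect endogenous factors; gain or loss scored against DMSO.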
# [2] = target: Glucocorticoid receptor (Homo sapiens) (UniProt P04150); test: ATG_GR_TRANS: Attagene TRANS-FACTORIAL HepG2 Assay for human Glucocorticoid Receptor (GR) (AID 2282978); conditions: HepG2 Attagene TRANS GR reporter, mRNA transcription;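 note: activators score as hits since higher reporter transcript over DMSO is fitted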
# How it was run: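 HepG2 cells transiently transfected with GAL4-UAS reporter units and exogenous GR-Gal4 chimera, dosed 24 h. Reporter mRNA by RT-PCR, FAM labeling, HpaI digest and capillary electrophoresis; gain-of-signal fit versus DMSO.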
# [3] = target: Oxysterols receptor LXR-alpha (Homo sapiens) (UniProt Q13133); test: ATG_LXRa_TRANS: Attagene TRANS-FACTORIAL HepG2 Assay for human Liver X Receptor alpha (LXRa) (AID 2282980); conditions: HepG2 Attagene TRANS reporter, LXRa transactivation
# How it was run: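 HepG2 cells transiently transfected with GAL4-UAS reporter units for chimeric NR-Gal4 proteins, exposed to chemicals for 24 h. Reporter mRNA quantified by RT-PCR and capillary electrophoresis; gain of signal fitted relative to DMSO.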
# [4] = target: Oxysterols receptor LXR-beta (Homo sapiens) (UniProt P55055); test: ATG_LXRb_TRANS: Attagene TRANS-FACTORIAL HepG2 Assay for human Liver X Receptor beta (LXRb) (AID 2282981); conditions: HepG2 Attagene TRANS GAL4-LXRb reporter, mRNA
# How it was run: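 HepG2 cells transiently transfected with multiple reporter transcription units carrying chimeric NR-Gal4 proteins acting on GAL4-UAS reporters; compound exposure 24 h. Reporter mRNA quantified by RT-PCR, 6-FAM labelling, HpaI digestion and capillary electrophoresis; gain of signal versus DMSO.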
# [5] = target: Hepatocyte nuclear factor 4-alpha (Homo sapiens) (UniProt P41235); test: ATG_HNF4a_TRANS: Attagene TRANS-FACTORIAL HepG2 Assay for human Hepatocyte Nuclear Factor 4 alpha (HNF4a) (AID 2282982); conditions: HepG2 HNF4a transactivation reporter, mRNA readout
# How it was run: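 HepG2 cells transiently transfected with multiplexed GAL4-UAS reporter units responsive to chimeric NR-GAL4 proteins; compound exposure 24 h. Reporter mRNA quantified by RT-PCR, 6-FAM labelling, HpaI digestion and capillary electrophoresis; gain of signal versus DMSO baseline.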
# [6] = target: human Peroxisome Proliferator-activated Receptor delta (PPARd), PPARD (gene 5467) (UniProt Q03181); test: ATG_PPARd_TRANS: Attagene TRANS-FACTORIAL HepG2 Assay for human Peroxisome Proliferator-activated Receptor delta (PPARd) (AID 2283002)
# How it was run: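 HepG2 cells transiently transfected with multiplexed GAL4-UAS reporter units and exogenous chimeric NR-Gal4 proteins; 24 h compound exposure. Reporter mRNA measured by RT-PCR, 6-FAM labelling, HpaI digestion and capillary electrophoresis; gain of signal versus DMSO.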
# [7] = TOX21_p53_BLA_p2_viability: Viability Assessment in the Tox21 HCT-116 p53 Agonism Beta-lactamase Assay, Phase 2 (AID 2283591);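 note: compound exposure lasted 16 h at 37 °C; actives lower the ATP signal meaning cytotoxicity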
# How it was run: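 HCT-116 p53-bla cells (4000/well) rested 5 h at 37C, then received compounds in DMSO (217-fold dilution) for 16 h at 37C, 5% CO2. After the CCF4 read, CellTiter-Glo was added; ATP luminescence was read after 30 min at room temperature.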
# [8] = TOX21_p53_BLA_p4_viability: Viability Assessment in the Tox21 HCT-116 p53 Agonism Beta-lactamase Assay, Phase 4 (AID 2283597);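 note: hits lower the luminescence signal meaning cytotoxicity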
# How it was run: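 HCT-116 p53-bla cells, 4000/well, dosed after 5 h attachment and incubated 16 h at 37 °C, 5% CO2. Viability from CellTiter-Glo ATP luminescence after 30 min at room temperature, taken after the beta-lactamase read; loss of signal indicates cytotoxicity.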
# [9] = target: Cellular tumor antigen p53 (Homo sapiens) (UniProt P04637); test: TOX21_p53_BLA_p4_ratio: Tox21 HCT-116 p53 Agonism Beta-lactamase Assay, Ratio, Phase 4 (AID 2283601)
# How it was run: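 HCT116 cells carrying an inducible beta-lactamase reporter were plated at 4000 cells/well, rested 5 h, then exposed to compounds in DMSO (217-fold dilution) for 16 h at 37C. CCF4-AM substrate was loaded 2 h at room temperature; 460/530 nm emission ratio scored gain-of-signal versus DMSO.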
# [10] = target: Nuclear receptor subfamily 1 group I member 3 (Homo sapiens) (UniProt Q14994); test: ATG_CAR_TRANS: Attagene TRANS-FACTORIAL HepG2 Assay for human Constitutive Androstane Receptor (CAR) (AID 2282969); conditions: HepG2 Attagene TRANS-FACTORIAL CAR reporter;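 note: activators raise reporter mRNA above DMSO so AC50 marks induction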
# How it was run: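 HepG2 cells transiently transfected with multiplexed GAL4-UAS reporter units expressing chimeric NR-Gal4 proteins; compound exposure 24 h. Reporter mRNA measured by RT-PCR, 6-FAM labelling, HpaI digestion and capillary electrophoresis; gain-of-signal fitted against DMSO baseline.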
# [11] = ACEA_ER_AUC_viability: ACEA Biosciences xCELLigence Real-Time Cell Analysis on Estrogen Receptor Agonism for Viability (AID 2283782);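 note: continuous compound exposure with impedance area under curve over 80 h; hit means loss of impedance signal meaning reduced cell growth or viability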
# How it was run: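 T-47D human breast cells in phenol red-free RPMI1640 with 10% charcoal-stripped FBS were dosed with an 8-point 1:4 dilution series from 100 uM top final concentration, in duplicate. Impedance-based growth was followed for 80 h; AUC analysed versus DMSO.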
# [12] = target: Bile acid receptor (Homo sapiens) (UniProt Q96RI1); test: ATG_IR1_CIS: Attagene CIS-FACTORIAL HepG2 Assay for human Nuclear Receptor Subfamily 1 Group H Member 4 (NR1H4), IR1 submotif (AID 2282946; active = hit-call score of the fitted dose curve at least 0.9, where 1 is the maximum; inactive = score below 0.9); conditions: IR1 reporter transcription, actives raise or lower the signal
# How it was run: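 Transient MRTU transfection, HepG2; 24 h dosing; RNA → RT-PCR → 6-FAM primer extension → HpaI digest → capillary electrophoresis fluorescence. Gain/loss of signal fitted relative to DMSO.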
# [13] = target: human RAR-related Orphan Receptor beta (RORb), RORB (gene 6096) (UniProt Q92753); test: ATG_RORb_TRANS: Attagene TRANS-FACTORIAL HepG2 Assay for human RAR-related Orphan Receptor beta (RORb) (AID 2283010)
# How it was run: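 HepG2 cells were transiently transfected with multiplexed GAL4-UAS reporter units expressing chimeric nuclear receptor–GAL4 proteins, then dosed for 24 h. Reporter mRNA was quantified by RT-PCR with fluorescent labelling and capillary electrophoresis; gain of signal was fitted relative to DMSO.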
# [14] = ATG_XTT_Cytotoxicity: Cytotoxicity Assessment in the Attagene TRANS-FACTORIAL HepG2 Assay (AID 2283584)
# How it was run: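 HepG2 cells transiently transfected with GAL4-UAS multiple reporter units, dosed 24 h; cytotoxicity read by XTT as loss of signal versus DMSO baseline.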
# [15] = TOX21_p53_BLA_p3_viability: Viability Assessment in the Tox21 HCT-116 p53 Agonism Beta-lactamase Assay, Phase 3 (AID 2283593);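 note: cells exposed to compound for 16 h before reading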
# How it was run: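 HCT-116 cells (4000/well) rested 5 h at 37C, then got DMSO compounds by pin tool (217-fold dilution) for 16 h at 37C, 5% CO2. After the bla read, CellTiter-Glo was added and luminescence read at 30 min, room temperature.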
# [16] = target: Cellular tumor antigen p53 (Homo sapiens) (UniProt P04637); test: TOX21_p53_BLA_p3_ratio: Tox21 HCT-116 p53 Agonism Beta-lactamase Assay, Ratio, Phase 3 (AID 2283596)
# How it was run: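 HCT116 p53-bla cells (4000/well) given compound in DMSO (217-fold dilution) after 5 h, incubated 16 h at 37C. CCF4-AM substrate 2 h at room temperature; 460/530 nm emission ratio, gain fitted against DMSO.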
# [17] = target: Cellular tumor antigen p53 (Homo sapiens) (UniProt P04637); test: TOX21_p53_BLA_p5_ratio: Tox21 HCT-116 p53 Agonism Beta-lactamase Assay, Ratio, Phase 5 (AID 2283599)
# How it was run: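 HCT-116 cells carrying a p53-inducible beta-lactamase reporter were seeded at 4000 cells/well and dosed after 5 h with compound in DMSO (217-fold dilution). After 16 h at 37C, CCF4-AM substrate was added for 2 h, and the 460/530 nm emission ratio was scored as gain-of-signal versus DMSO.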
# [18] = target: human RAR-related Orphan Receptor gamma (RORg), RORC (gene 6097) (UniProt P51449); test: ATG_RORg_TRANS: Attagene TRANS-FACTORIAL HepG2 Assay for human RAR-related Orphan Receptor gamma (RORg) (AID 2283011)
# How it was run: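 HepG2 cells transiently transfected with GAL4-UAS reporter units and chimeric RORg-Gal4 construct; after 24 h chemical exposure, reporter mRNA measured by RT-PCR with fluorescent capillary electrophoresis, gain of signal fitted against DMSO.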
# [19] = target: Cellular tumor antigen p53 (Homo sapiens) (UniProt P04637); test: TOX21_p53_BLA_p2_ratio: Tox21 HCT-116 p53 Agonism Beta-lactamase Assay, Ratio, Phase 2 (AID 2283592)
# How it was run: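 HCT-116 cells with p53-responsive beta-lactamase reporter, 4000 cells/well, preincubated 5 h, then compound in DMSO (217-fold dilution) for 16 h at 37C. CCF4-AM substrate 2 h at room temperature; 460/530 nm emission ratio fitted upward versus DMSO.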
# [20] = CCTE_Harrill_HTTr_CellCount_MCF7: CCTE's Cell Proliferation Assessment for the High-Throughput Transcriptomics (HTTr) Platform, Harrill Lab (AID 2284012);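 note: cells exposed to compound for six hours; intended direction is loss of nuclei count meaning fewer cells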
# How it was run: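 MCF-7 cells were exposed for 6 h to an eight-point dilution series; Hoechst-labeled nuclei were counted by high content imaging. Curves were fitted bidirectionally against DMSO as negative control and baseline, with signal loss indicating reduced cell count.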
# Chain of Hepatocyte nuclear factor 4-alpha (Homo sapiens) (P41235 whole entry, looked up, the tested form may be a part): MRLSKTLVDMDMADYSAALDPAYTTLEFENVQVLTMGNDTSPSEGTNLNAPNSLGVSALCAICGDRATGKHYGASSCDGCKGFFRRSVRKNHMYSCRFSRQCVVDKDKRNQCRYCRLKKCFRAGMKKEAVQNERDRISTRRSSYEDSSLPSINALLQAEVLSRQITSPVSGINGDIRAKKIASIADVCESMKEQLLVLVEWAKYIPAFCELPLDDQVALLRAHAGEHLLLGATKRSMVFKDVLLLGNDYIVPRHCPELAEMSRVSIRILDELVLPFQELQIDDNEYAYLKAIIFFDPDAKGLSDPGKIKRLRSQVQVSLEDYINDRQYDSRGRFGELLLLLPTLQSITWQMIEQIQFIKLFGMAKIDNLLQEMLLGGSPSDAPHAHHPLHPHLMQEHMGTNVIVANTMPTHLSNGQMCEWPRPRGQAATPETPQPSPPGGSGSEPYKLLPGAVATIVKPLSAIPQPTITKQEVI
# Chain of Cellular tumor antigen p53 (Homo sapiens) (P04637 whole entry, looked up): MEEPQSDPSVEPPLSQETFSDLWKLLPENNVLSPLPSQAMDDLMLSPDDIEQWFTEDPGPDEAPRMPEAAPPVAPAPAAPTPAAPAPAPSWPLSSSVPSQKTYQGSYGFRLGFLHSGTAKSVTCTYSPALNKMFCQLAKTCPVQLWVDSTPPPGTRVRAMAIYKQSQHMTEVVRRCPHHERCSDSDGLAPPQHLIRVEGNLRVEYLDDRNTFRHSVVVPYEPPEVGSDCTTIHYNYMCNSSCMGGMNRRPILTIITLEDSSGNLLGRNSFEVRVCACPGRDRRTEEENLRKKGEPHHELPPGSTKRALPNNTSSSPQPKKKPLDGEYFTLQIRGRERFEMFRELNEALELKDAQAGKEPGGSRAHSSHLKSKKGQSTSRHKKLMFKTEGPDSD
# Chain of human RAR-related Orphan Receptor beta (RORb), RORB (gene 6096) (Q92753 whole entry, looked up, the tested form may be a part): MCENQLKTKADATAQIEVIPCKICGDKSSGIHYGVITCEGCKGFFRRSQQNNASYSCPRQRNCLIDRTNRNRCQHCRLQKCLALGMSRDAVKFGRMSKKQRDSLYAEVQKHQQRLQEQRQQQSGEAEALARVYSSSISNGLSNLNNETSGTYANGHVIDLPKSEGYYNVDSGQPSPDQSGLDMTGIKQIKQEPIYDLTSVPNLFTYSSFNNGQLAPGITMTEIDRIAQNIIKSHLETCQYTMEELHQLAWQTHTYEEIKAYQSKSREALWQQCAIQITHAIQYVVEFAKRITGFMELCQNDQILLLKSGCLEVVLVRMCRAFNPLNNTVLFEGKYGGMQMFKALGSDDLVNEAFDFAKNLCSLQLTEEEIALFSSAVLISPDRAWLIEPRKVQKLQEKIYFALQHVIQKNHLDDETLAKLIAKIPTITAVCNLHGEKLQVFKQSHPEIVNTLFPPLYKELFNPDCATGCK
# Chain of Oxysterols receptor LXR-beta (Homo sapiens) (P55055 whole entry, looked up, the tested form may be a part): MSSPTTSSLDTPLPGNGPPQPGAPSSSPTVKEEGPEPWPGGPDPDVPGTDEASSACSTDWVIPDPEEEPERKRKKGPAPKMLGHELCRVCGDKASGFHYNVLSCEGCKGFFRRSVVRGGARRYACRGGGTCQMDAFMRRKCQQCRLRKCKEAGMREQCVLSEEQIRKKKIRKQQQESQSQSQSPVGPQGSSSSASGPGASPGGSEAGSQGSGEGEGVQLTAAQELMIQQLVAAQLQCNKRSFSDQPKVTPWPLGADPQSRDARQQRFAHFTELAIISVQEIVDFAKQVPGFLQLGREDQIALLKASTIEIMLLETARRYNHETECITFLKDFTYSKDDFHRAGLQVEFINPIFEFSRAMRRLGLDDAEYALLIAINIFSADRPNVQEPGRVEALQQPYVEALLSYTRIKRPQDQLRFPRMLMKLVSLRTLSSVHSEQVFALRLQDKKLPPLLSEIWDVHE
# Chain of Bile acid receptor (Homo sapiens) (Q96RI1 whole entry, looked up): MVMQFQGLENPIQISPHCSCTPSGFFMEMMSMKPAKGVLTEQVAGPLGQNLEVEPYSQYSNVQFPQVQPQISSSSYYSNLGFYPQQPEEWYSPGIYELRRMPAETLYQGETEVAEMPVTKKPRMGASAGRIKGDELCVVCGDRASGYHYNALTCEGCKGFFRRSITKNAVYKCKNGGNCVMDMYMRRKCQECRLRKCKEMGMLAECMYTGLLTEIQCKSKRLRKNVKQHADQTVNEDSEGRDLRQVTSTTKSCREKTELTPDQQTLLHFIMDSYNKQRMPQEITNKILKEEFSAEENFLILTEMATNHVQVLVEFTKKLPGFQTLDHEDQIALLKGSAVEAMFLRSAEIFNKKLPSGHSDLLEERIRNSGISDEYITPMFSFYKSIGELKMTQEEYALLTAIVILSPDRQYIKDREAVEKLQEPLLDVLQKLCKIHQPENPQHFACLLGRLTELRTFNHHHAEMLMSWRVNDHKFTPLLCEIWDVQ
# Chain of human Peroxisome Proliferator-activated Receptor delta (PPARd), PPARD (gene 5467) (Q03181 whole entry, looked up, the tested form may be a part): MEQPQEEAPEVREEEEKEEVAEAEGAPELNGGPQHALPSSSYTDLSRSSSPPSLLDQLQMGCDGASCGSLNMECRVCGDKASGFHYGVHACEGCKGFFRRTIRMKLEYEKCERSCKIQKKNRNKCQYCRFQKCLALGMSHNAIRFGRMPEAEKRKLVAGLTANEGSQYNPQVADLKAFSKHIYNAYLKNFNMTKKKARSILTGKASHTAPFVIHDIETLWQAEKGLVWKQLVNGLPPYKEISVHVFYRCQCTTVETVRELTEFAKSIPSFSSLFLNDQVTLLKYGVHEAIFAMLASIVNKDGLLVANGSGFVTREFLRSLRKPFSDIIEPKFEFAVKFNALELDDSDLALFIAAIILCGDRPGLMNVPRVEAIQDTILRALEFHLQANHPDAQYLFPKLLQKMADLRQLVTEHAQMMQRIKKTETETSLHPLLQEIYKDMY
# Chain of Glucocorticoid receptor (Homo sapiens) (P04150 whole entry, looked up, the tested form may be a part): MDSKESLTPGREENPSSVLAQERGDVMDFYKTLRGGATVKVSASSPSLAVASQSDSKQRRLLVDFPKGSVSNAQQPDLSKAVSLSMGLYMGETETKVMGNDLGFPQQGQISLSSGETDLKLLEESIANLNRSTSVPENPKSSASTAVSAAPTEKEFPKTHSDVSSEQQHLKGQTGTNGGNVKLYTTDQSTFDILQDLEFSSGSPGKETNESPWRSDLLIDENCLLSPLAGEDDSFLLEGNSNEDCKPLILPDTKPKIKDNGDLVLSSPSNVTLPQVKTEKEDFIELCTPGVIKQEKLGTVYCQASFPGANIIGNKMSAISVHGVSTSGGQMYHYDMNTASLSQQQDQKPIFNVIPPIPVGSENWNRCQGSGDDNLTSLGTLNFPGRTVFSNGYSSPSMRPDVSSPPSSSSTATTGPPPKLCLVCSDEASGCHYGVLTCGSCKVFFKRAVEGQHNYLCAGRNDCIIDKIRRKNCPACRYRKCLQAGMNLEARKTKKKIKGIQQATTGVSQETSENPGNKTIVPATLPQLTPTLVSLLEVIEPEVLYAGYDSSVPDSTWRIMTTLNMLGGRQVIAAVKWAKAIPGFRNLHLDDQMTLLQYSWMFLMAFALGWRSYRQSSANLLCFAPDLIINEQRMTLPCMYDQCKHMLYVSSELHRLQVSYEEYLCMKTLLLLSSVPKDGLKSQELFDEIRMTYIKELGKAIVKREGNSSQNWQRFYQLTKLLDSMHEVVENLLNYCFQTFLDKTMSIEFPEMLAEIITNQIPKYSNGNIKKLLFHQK
# Chain of human RAR-related Orphan Receptor gamma (RORg), RORC (gene 6097) (P51449 whole entry, looked up, the tested form may be a part): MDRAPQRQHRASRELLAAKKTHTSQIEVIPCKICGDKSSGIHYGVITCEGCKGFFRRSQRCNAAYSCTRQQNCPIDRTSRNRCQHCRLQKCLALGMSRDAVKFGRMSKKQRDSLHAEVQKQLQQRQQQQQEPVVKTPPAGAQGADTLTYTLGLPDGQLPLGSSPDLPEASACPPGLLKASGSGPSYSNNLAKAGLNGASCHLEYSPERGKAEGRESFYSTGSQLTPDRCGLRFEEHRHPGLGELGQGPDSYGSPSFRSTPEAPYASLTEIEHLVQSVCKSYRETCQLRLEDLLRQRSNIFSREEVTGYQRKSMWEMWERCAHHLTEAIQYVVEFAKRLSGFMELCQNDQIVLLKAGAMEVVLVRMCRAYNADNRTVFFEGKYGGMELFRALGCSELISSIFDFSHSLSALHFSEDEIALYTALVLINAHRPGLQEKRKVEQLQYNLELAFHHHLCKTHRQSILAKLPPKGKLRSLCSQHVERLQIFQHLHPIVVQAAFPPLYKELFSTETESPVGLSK
# Chain of Oxysterols receptor LXR-alpha (Homo sapiens) (Q13133 whole entry, looked up, the tested form may be a part): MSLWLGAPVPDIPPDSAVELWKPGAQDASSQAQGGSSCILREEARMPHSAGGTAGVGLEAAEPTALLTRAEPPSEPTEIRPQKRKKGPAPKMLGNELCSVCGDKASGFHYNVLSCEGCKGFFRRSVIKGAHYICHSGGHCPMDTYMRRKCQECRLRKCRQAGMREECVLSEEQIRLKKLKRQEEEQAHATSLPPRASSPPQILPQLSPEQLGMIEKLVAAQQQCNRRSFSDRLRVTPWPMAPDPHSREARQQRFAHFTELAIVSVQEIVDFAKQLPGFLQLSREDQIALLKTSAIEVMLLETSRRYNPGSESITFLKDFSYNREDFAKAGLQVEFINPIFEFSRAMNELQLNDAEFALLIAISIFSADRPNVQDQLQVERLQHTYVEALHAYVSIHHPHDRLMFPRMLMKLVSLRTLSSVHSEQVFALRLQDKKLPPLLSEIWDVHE
# Chain of Nuclear receptor subfamily 1 group I member 3 (Homo sapiens) (Q14994 whole entry, looked up, the tested form may be a part): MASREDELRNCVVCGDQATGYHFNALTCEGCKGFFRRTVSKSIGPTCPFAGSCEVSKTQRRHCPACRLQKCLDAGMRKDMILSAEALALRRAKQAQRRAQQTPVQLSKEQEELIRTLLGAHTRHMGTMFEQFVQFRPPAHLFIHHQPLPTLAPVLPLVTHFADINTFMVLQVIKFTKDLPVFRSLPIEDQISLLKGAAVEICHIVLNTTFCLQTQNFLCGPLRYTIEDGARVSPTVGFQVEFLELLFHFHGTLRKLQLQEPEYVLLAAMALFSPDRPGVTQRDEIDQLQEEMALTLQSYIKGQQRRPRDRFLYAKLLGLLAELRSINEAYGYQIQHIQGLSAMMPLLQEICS
structure (smiles),measurement,setting,value
C[N+](=O)[O-],outcome,[1],inactive
same,outcome,[2],inactive
same,outcome,[3],inactive
same,outcome,[4],inactive
same,outcome,[5],inactive
same,outcome,[6],inactive
same,outcome,[7],inactive
same,outcome,[8],inactive
same,outcome,[9],inactive
Nc1c(Cl)c(Cl)c(Cl)c(Cl)c1Cl,AC50,[10],27.3 µM (active)
same,outcome,[2],inactive
same,outcome,[3],inactive
same,AC50,[4],26.1 µM (active)
same,outcome,[6],inactive
same,outcome,[11],inactive
CCOP(=O)(OCC)Oc1ccc([N+](=O)[O-])cc1,outcome,[12],inactive
same,outcome,[10],inactive
same,outcome,[3],inactive
same,outcome,[4],inactive
same,outcome,[6],inactive
same,outcome,[13],inactive
same,outcome,[14],inactive
same,outcome,[7],inactive
same,outcome,[15],inactive
same,outcome,[16],inactive
same,outcome,[8],inactive
same,outcome,[17],inactive
same,outcome,[9],inactive
CCNCC,outcome,[4],inactive
same,outcome,[18],inactive
CCCCCCC1CCOC1=O (configuration not stated),outcome,[2],inactive
same,outcome,[13],inactive
same,outcome,[14],inactive
same,outcome,[17],inactive
same,outcome,[9],inactive
same,AC50,[11],23.3 µM (active)
COc1ccc(CO)cc1,outcome,[12],inactive
same,outcome,[2],inactive
same,outcome,[4],inactive
same,outcome,[6],inactive
same,outcome,[13],inactive
same,outcome,[18],inactive
same,outcome,[14],inactive
same,outcome,[7],inactive
same,outcome,[19],inactive
same,outcome,[16],inactive
same,outcome,[17],inactive
same,outcome,[20],inactive
CC1(C)[C@H](C(=O)O[C@H](C#N)c2cccc(Oc3ccccc3)c2)[C@@H]1C=C(Br)Br,outcome,[2],inactive
same,outcome,[13],inactive
same,outcome,[14],inactive
same,outcome,[7],inactive
same,outcome,[19],inactive
same,outcome,[15],inactive
same,outcome,[16],inactive
same,outcome,[8],inactive
same,AC50,[17],82.2 µM (active)
same,outcome,[17],inactive
same,AC50,[11],72.7 µM (active)
O=c1c2ccccc2c(=O)c2c1cc(Cl)c1[nH]c3c([nH]c12)c(Cl)cc1c(=O)c2ccccc2c(=O)c13,outcome,[1],inactive
same,outcome,[12],inactive
same,outcome,[10],inactive
same,outcome,[5],inactive
same,outcome,[6],inactive
same,outcome,[13],inactive
same,outcome,[18],inactive
same,outcome,[14],inactive
same,outcome,[19],inactive
same,outcome,[15],inactive
same,outcome,[8],inactive
same,outcome,[9],inactive
same,AC50,[11],6.28 µM (active)
Oc1ccc(C2(c3ccc(O)cc3)c3ccccc3-c3ccccc32)cc1,outcome,[1],inactive
same,outcome,[12],inactive
same,outcome,[2],inactive
same,outcome,[3],inactive
same,outcome,[7],inactive
same,AC50,[19],0.265 µM (active)
same,AC50,[15],0.237 µM (active)
same,AC50,[16],0.906 µM (active)
same,outcome,[8],inactive
same,AC50,[17],76.6 µM (active)
same,AC50,[9],67.8 µM (active)
C#CC1(O)CCCCC1,outcome,[13],inactive
same,outcome,[18],inactive
same,outcome,[19],inactive
same,outcome,[16],inactive
same,outcome,[8],inactive
same,outcome,[17],inactive
same,outcome,[9],inactive
same,AC50,[11],61.7 µM (active)
O=[N+]([O-])O.O=[N+]([O-])O.[Cd],outcome,[4],inactive
same,outcome,[5],inactive
same,outcome,[13],inactive
same,AC50,[7],59.2 µM (active)
same,outcome,[15],inactive
same,outcome,[8],inactive
